From PubChem BioAssay (NCI)
This is part of a sample that, as a whole, favours compounds with a hit. Of some 83,000 tested, about 20% had one in any assay.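 Method: cells in 96-well plates; compound added at one concentration; 48 h incubation; percent growth measured; values under 10 scored active.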 Values without a mark were called inactive. Active and inactive are the calls of the source.

What follows are compounds tested on HL-60(TB) leukemia (assay: NCI-60 one-dose screen, 48 h (100 = growth as untreated, 0 = no growth, -100 = all killed)). Conditions: 10 µM unless noted.

SMILES | growth
ClCc1cccc2c(CCl)cccc12 | 48.2%
O=C1/C(=C/c2ccc(Cl)cc2)CN(Cc2cn(CCCNc3ccnc4cc(Cl)ccc34)nn2)C/C1=C\c1ccc(Cl)cc1 | -46.7% (active)
COc1cc(C2CC(=O)Nc3c2c(C)nn3-c2nc3ccccc3[nH]2)cc(OC)c1O (stereo unspecified) | 43.7%
CC1c2ccccc2N(S(=O)(=O)c2ccccc2)C1C (stereo unspecified) | 67.6%
O=C(/C=C1\C(=O)N(Cc2ccccc2)c2ccccc21)c1ccc(OCCN2CCCCC2)cc1 | 7.79% (active)
CC(=O)Nc1ccc2c(c1)C(=O)c1cccc(C(=O)O)c1-2 | 97.2%
CCc1ccc(-c2ccc(=O)n(-c3ccc(S(N)(=O)=O)cc3)n2)cc1 | -4.27% (active)
NC(=O)c1noc(C(=O)c2ccccc2)c1N | 93.7%
O=[N+]([O-])c1ccc(N/N=C\c2ccccc2[N+](=O)[O-])nc1 | 109%
Clc1ccc2c(c1)-c1ccccc1C1=NCCN12 | 38.1%
COc1ccc(C(c2ccc(OCCN(C)C)cc2)c2cc3ccccc3c3ccccc23)cc1 (stereo unspecified) | 3.59% (active)
O=S(=O)(NCCNc1nccc(-c2c(-c3ccc(F)c(O)c3)nc3sccn23)n1)c1ccc(F)cc1 | 12.7%
COC(=O)C1CC(=O)N(C(=O)Nc2ccc(Cl)cc2Cl)C1 (stereo unspecified) | 97.8%
O=C(CSc1nnc2sc(Nc3cccc(Cl)c3)nn12)c1ccc(F)cc1 | 82.7%
O=C(Nc1ccc(-n2ccc3c(NC(=O)c4ccccc4)nccc32)cc1)c1ccc(Cl)c(C(F)(F)F)c1 | 25.7%
N#Cc1c(N)nc2c(c1N)C(c1ccc(Cl)cc1)C1=C(CCCC1=O)N2c1sc2c(c1C#N)CCCC2 (stereo unspecified) | 89.2%
CCSc1ccc([C@@H]2[C@@H](O)C(=O)N2c2cc(OC)c(OC)c(OC)c2)cc1 | -35.4% (active)
CC(=O)OC[C@]12CC[C@@H](c3cn(Cc4ccc(Cn5cc([C@@H]6CC[C@]7(COC(C)=O)CC[C@]8(C)[C@H](CC[C@@H]9[C@@]%10(C)CC[C@H](OC(C)=O)C(C)(C)[C@@H]%10CC[C@]98C)[C@@H]67)nn5)cc4)nn3)[C@@H]1[C@H]1CC[C@@H]3[C@@]4(C)CC[C@H](OC(C)=O)C(C)(C)[C@@H]4CC[C@@]3(C)[C@]1(C)CC2 | 90.5%

SMILES | growth
O=C(CI)Nc1ccc(O)c2ccccc12 | -11.9% (active)
Nc1ncnc2c1c(-c1ccc(Oc3ccccc3)cc1)nn2CC1SSCC1O (stereo unspecified) | -25.9% (active)
Cn1ccnc1C(=O)/C=C/c1ccc(CC(=O)Nc2cc(F)c(F)c(F)c2)cc1 | -31.2% (active)
Cn1c(=O)c2[nH]c(=S)n(Cc3ccccc3)c2n(C)c1=O | 101%
Nc1nc(N=Nc2ccc(O)cc2)cc(=O)[nH]1 | 95.6%
O=S(=O)(NCCNc1nccc(-c2c(-c3cccc(F)c3)nc3sccn23)n1)c1ccccc1 | 63.1%
COc1ccc(NC(=O)c2sc3nc(C)c(C(=O)c4ccc(OC)cc4)cc3c2N)cc1 | 6.31% (active)
COc1cc(C2CC(c3ccc(C)cc3)=NN2C=O)ccc1OCCN(C)C (stereo unspecified) | 95.3%
O=c1c2cc(Cl)ccc2oc2ccc(OCCCCCN3CCCCCC3)cc12 | 54.2%
COc1cccc(-c2cc(-c3cccc(Cl)c3)c(C#N)c(=O)[nH]2)c1 | 36.2%
Cn1c(COC(=O)NCCN2CCOCC2)nc2c(N3CCOCC3)nc(-c3ccccc3)nc21 | -52.8% (active)
Cc1ccc(S(=O)(=O)N(CC[C@@H]2C[C@H]2c2cc3ccccc3o2)C(=O)NC2CCCCC2)cc1 | 105%
CNC(=O)c1cc(Oc2cccc3nc(NC(=O)Nc4ccc(F)cc4F)ccc23)ccn1 | 81.8%
O=C(CSc1nc2ccc([N+](=O)[O-])cc2[nH]1)Nc1cccc([N+](=O)[O-])c1 | 57.5%
CCOC(=O)Nc1cc2c(c(N)n1)N=C(c1ccccc1)CO2 | -0.963% (active)
CCCCCc1ccc(S(=O)(=O)Nc2cc(-c3csc(NC(C)=O)n3)ccc2N2CCN(C)CC2)cc1 | -61.7% (active)
Cc1oc2nc[nH]c(=O)c2c1C(=O)/C=C/c1ccc(Cl)cc1Cl | 7.83% (active)
N#Cc1c(-c2ccccc2)nc(SCC(O)CN2CCOCC2)nc1N1CCOCC1 (stereo unspecified) | 72.2%
